Results filed as inconclusive are left out. Calls of active or inactive are those of the source. No rule for the calls is given here.
Assay: dose response, DH231 delta cqsS, luminescence, dry powder (AID 651808)
Conditions: V. cholerae DH231 delta cqsS, luxCDABE luminescence, 6 h, stronger effect = higher value

With CCn1nnc(NCc2ccc(C)cc2)n1 the max activity (light induction) (at 0.35 µM, test 2) was 39.1% (inactive).
CC(C)c1ccc(CNc2nnnn2C)cc1 showed a max activity (light induction) (measured here: test 1 replicate run, at 0.0042 µM, test 1) of 39.1%.
Molecule CCCn1nnnc1NCc1ccccc1Cl has a max activity (light induction) (measured here: test 1 replicate run, at 0.35 µM, test 1) of 43.6%.

— PubChem BioAssay AID651808 (Broad Institute, 2012)
